Shown are actives, neighbours in structure and some others; about 0.92% of the full set was active somewhere.
LAP4 TOR yeast – alters LAP4-GFP fluorescence in TOR pathway yeast screen. S. cerevisiae LAP4-GFP multiplex, flow cytometry GFP, 3 h; median GFP as percent of DMSO wells. GFP response vs DMSO, % at 10 µM. 320,000 tested, 0.34% active. AID 2023;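 active = GFP response vs DMSO above a set limit, about the screen mean plus 3 SD, cut at about 150% in these data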
RPL19A TOR yeast – yeast TOR pathway RPL19A-GFP modulation. S. cerevisiae RPL19A-GFP strain, flow cytometry, 3 h; stronger effect = lower value. percent response vs DMSO, % at 10 µM. 330,000 tested, 0.3% active. AID 2025;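 active = percent response vs DMSO below 50%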;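 also: median channel GFP fluorescence of the barcoded RPL19A-GFP strain; ratio of sample median GFP to plate DMSO average so 100% = DMSO; lower means less RPL19A-GFP as with rapamycin TOR inhibition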
MEP2 TOR yeast – yeast TOR pathway MEP2-GFP modulation; 330,000 tested, 0.51% active; GFP response vs DMSO, % at 10 µM; S. cerevisiae MEP2-GFP strain, flow cytometry GFP, 3 h; 100% = DMSO control level;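 active = GFP response versus DMSO above a set limit, roughly screen mean plus 3 SD, cut at about 180% in these data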;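 also: median GFP fluorescence of the barcode-gated MEP2-GFP cells per well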
AGP1-GFP MLPCN – modulators of TOR pathway AGP1-GFP in S. cerevisiae | 320,000 tested, 0.02% active | S. cerevisiae AGP1-GFP multiplex flow cytometry, 3 h; GFP as percent of DMSO wells | AID 2066 | GFP response vs DMSO, % at 10 µM;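 active = GFP response relative to DMSO above a set limit, near screen average plus 3 SD, cut at about 150% in these data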;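 also: median GFP channel fluorescence of the gated AGP1 strain per well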
CIT2-GFP yeast – modulators of TOR pathway CIT2-GFP in S. cerevisiae; S. cerevisiae CIT2-GFP strain, flow cytometry, 3 h; 100 means same as DMSO wells; GFP response vs DMSO, % at 10 µM; 320,000 tested, 0.065% active; AID 2029;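 active = GFP response relative to DMSO above a set limit, near the screen mean plus 3 SD, cut at about 150% in these data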;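 also: ratio of well median GFP fluorescence to mean of DMSO wells on the plate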
LAP4 cherry2 – yeast LAP4-GFP modulation, second cherry pick | 590 tested, 20% active | shares compounds with LAP4 TOR yeast | GFP response vs DMSO, % at 10 µM | S. cerevisiae LAP4-GFP strain, flow cytometry GFP, 3 h;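 active = GFP signal as percent of the solvent control above about 150%, meaning raised reporter expression, limit read from the data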;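 also: ratio of well median GFP fluorescence to plate DMSO mean so 100% = DMSO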
MEP2-GFP pick2 – yeast MEP2-GFP modulation, second cherry pick | shares compounds with LAP4 TOR yeast | S. cerevisiae MEP2-GFP strain, flow cytometry GFP, 3 h | GFP response vs DMSO, % at 10 µM | 590 tested, 10% active;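 active = GFP signal above 150% of the solvent control wells, that is a rise of more than half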;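 also: median channel GFP fluorescence of all gated yeast cells per well; ratio of median GFP to plate DMSO average so 100% = DMSO level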
RPL19A-GFP pick2 – reconfirmed modulator of RPL19A-GFP TOR reporter in yeast. shares compounds with LAP4 TOR yeast. S. cerevisiae RPL19A-GFP strain, flow cytometry GFP, 3 h; stronger effect = lower value; 100% means same as DMSO wells. GFP response vs DMSO, % at 10 µM. 590 tested, 3% active. AID 2623;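 active = under 65% GFP response relative to DMSO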;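 also: median GFP channel fluorescence per well over the all cells gate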
CIT2 GFP CP2 – second confirmation of modulators of TOR reporter CIT2-GFP in yeast | shares compounds with LAP4 TOR yeast | S. cerevisiae CIT2-GFP strain, flow cytometry GFP, 3 h; DMSO control wells read 100% | GFP response vs DMSO, % at 10 µM | 590 tested, 8% active | AID 2624;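 active = GFP response vs DMSO above about 150%, limit read from the data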;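 also: median green fluorescence per well over all gated yeast cells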
AGP1-GFP pick2 – yeast AGP1-GFP TOR reporter modulation, second cherry pick. S. cerevisiae AGP1-GFP strain, flow cytometry GFP, 3 h. AID 2643. shares compounds with LAP4 TOR yeast. 590 tested, under 10 active. percent response vs DMSO, % at 10 µM;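 active = over 150 percent of DMSO response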;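 also: median GFP channel fluorescence over all cells without mother daughter split; sample median GFP divided by mean DMSO control so 100% equals DMSO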
Yeast autofluor – compound is autofluorescent in yeast s288c cells | shares compounds with LAP4 TOR yeast | S. cerevisiae s288c, 520 nm autofluorescence, flow cytometry, 3 h; stronger effect = higher value; zero means same as solvent-only cells | fluorescence change (kMESF span) at 33 µM | 610 tested, under 10 active;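 active = fluorescence span over the dose series, or activity score, above about 33, limit read from the data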
s288c autofl DR – yeast s288c autofluorescence artifact in dose response; AID 488829; S. cerevisiae s288c parental, compound autofluorescence, flow cytometry, 3 h; fluorescence change (span) at 33 µM; 110 tested, under 10 active; shares compounds with LAP4 TOR yeast;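 active = fluorescence change span, or the activity score built from it, above 25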
TORC1 bypass gr – compounds blocking wildtype yeast growth but not TORC1 bypass cells; 120 tested, under 10 active; shares compounds with LAP4 TOR yeast; growth rating (0-3) at 30 µM; S. cerevisiae BY4741 spot growth rating, 48-72 h; stronger effect = lower value;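 active = growth rating at most 1 for wild type yeast while the TORC1 bypass strain still grows fully, rated 3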
* marks the source's active call; other numbers are inactive results; . = no result given; + = active, no number; [ ] = another dose, or the depositor's remark.

SMILES | LAP4 TOR yeast | RPL19A TOR yeast | MEP2 TOR yeast | AGP1-GFP MLPCN | CIT2-GFP yeast | LAP4 cherry2 | MEP2-GFP pick2 | RPL19A-GFP pick2 | CIT2 GFP CP2 | AGP1-GFP pick2 | Yeast autofluor | others
COc1cc(NC(=O)c2ccc(Br)cc2)ccc1NC(=O)c1cc2ccccc2o1 | 87.8 | 102.9 | 110.3 | 79.4 | 86.4 | . | . | . | . | . | .
COc1ccc(/C=C/C(=O)c2c(O)cc(C)oc2=O)c(OC)c1 | 104.3 | 98.2 | 105.1 | 102.6 | 108.7 | . | . | . | . | . | .
Cc1[nH]c2ccccc2c1C(=O)COC(=O)c1ccc([N+](=O)[O-])s1 | 68.6 | 62.4 | 123.6 | 19.2 | 94.8 | 138.3 | 179.9* | 77.3 | 143.2 | 69.7 | 6.78
Cc1ccc(C(CC(=O)O)NC(=O)c2ccc(S(=O)(=O)N3CC(C)OC(C)C3)cc2)cc1 (stereo unspecified) | 113.8 | 100.4 | 195.9* | 97.1 | 109.5 | 98.2 | 99.6 | 99.1 | 96.0 | 98.6 | 0
O=C(CN1CCN(c2ccccc2F)CC1)c1c[nH]c2ccccc12 | 159.0* | 86.7 | 174.0 | 109.5 | 94.4 | 100.0 | 96.5 | 98.8 | 105.2 | 101.6 | .
Cc1[nH]n(-c2ccccc2)c(=O)c1C(C[N+](=O)[O-])c1ccc(Cl)cc1 (stereo unspecified) | 98.2 | 107.5 | 76.7 | 105.9 | 110.1 | . | . | . | . | . | .
CCCCOC(=O)c1ccc(NC(=O)C(=O)NCCN(C)C)cc1 | 107.2 | 97.4 | 107.0 | 101.8 | 93.9 | . | . | . | . | . | .
CC[C@]12CCCN3CCc4c(n(c5ccccc45)C(=O)C1)C32 (stereo partly specified) | 167.2* | 82.0 | 93.0 | 89.0 | 83.9 | 98.2 | 101.3 | 98.0 | 94.6 | 95.9 | .
O=C(CSc1ccc(-c2ccccn2)nn1)Nc1ccc(F)cc1F | 107.0 | 107.4 | 129.0 | 115.7 | 160.7* | 100.0 | 103.2 | 101.3 | 98.4 | 98.2 | .
Cc1cc(S(=O)(=O)ON2C(=O)c3ccccc3C2=O)ccc1F | 172.6* | 98.8 | 100.8 | 89.5 | 95.4 | . | . | . | . | . | 1.23
O=C(/C=C/c1ccccc1[N+](=O)[O-])c1ccccc1Br | 156.2* | 97.1 | 103.9 | 92.1 | 83.4 | . | . | . | . | . | 8.77
C=CCOc1cccc(C(=O)/C=C2/C(=O)Nc3ccccc32)c1 | 127.1 | 92.8 | 118.4 | 104.9 | 105.3 | . | . | . | . | . | 0
CC(C)(C)c1ccc(C(=O)OCc2c(-c3ccccc3)ncc3ccccc23)cc1 | 88.2 | 90.8 | 87.2 | 85.4 | 87.1 | . | . | . | . | . | .
C/C(=N\NC(=O)c1cccc(Br)c1)c1ccccn1 | 168.6* | 110.8 | 113.1 | 86.8 | 95.9 | . | . | . | . | . | 0.91 | s288c autofl DR=0.16;TORC1 bypass gr=3
CCS(=O)(=O)N1CCN=C1SCc1cccnc1 | 87.8 | 103.5 | 104.4 | 101.6 | 104.7 | . | . | . | . | . | .
CC(C)(C)c1ccc(NC(=O)COC(=O)c2ccc([N+](=O)[O-])s2)cc1 | 211.2* | 69.7 | 168.0 | 46.4 | 95.3 | 226.0* | 223.0* | 85.7 | 131.2 | 79.8 | 4.51 | s288c autofl DR=1.39;TORC1 bypass gr=0

Compound activity: PubChem, NMMLSC
